ERa coact pot: enhancers of ERα–SRC-1 coactivator binding, primary screen, biochemical, TR-FRET, ERα LBD, low estradiol. Estrogen receptor (Homo sapiens), P03372. TR-FRET ERalpha-LBD/SRC-Cy5 coactivator binding, 2 h; 100 = basal binding, no effect. coactivator binding (% of control), % at 25.6 µM. 86,000 tested, 1.3% active. AID 639, 2007; in the data active means activity above about 200%;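 further: binding measured in presence of low estradiol as agonist stimulus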
Target sequence (P03372 whole entry, looked up, the tested form may be a part): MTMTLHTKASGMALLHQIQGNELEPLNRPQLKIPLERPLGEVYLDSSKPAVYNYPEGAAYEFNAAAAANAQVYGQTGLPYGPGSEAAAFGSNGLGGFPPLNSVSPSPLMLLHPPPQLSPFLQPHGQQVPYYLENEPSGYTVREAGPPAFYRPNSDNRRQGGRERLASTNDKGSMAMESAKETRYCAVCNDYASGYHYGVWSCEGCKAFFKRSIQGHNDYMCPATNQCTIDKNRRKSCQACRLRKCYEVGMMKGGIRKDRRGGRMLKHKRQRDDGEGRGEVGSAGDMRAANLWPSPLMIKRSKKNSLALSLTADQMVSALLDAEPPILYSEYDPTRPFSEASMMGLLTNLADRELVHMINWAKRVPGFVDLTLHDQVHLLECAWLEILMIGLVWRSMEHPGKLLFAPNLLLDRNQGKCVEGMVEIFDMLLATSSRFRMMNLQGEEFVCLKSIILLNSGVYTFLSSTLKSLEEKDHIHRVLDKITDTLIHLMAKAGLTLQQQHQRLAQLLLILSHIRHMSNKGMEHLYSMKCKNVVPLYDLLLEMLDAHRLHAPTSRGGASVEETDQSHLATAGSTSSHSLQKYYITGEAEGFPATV
FAK inh: FAK kinase inhibitors, primary screen, biochemical; Focal adhesion kinase 1 (Homo sapiens), Q05397; biochemical FAK kinase activity assay; inhibition, %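 (tested at 7 µM)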; 97,000 tested, 0.84% active; in the data active means inhibition above about 19%
ERa coact inh: ERα–SRC-1 coactivator interaction inhibitors, primary screen, biochemical, TR-FRET, ERα LBD, estradiol-bound; Estrogen receptor (Homo sapiens), P03372; inhibition, % at 25.6 µM; TR-FRET ER-alpha LBD / SRC-1 peptide; 86,000 tested, 1.7% active; AID 629, 2007; in the data active means inhibition above about 50%
ERb SRC1 inh: inhibitors of ERβ-SRC1 coactivator interaction, primary screen, biochemical, TR-FRET, ERβ LBD, SRC-1 peptide | Estrogen receptor beta (Homo sapiens), Q92731 | inhibition, % at 25.6 µM | 86,000 tested, 1.3% active | TR-FRET ER-beta LBD / SRC1-Cy5 peptide binding; receptor agonist-loaded with 1 µM estradiol;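 active means compounds whose percent inhibition of the receptor-coactivator binding signal exceeds about 50% in the single-dose screen, limit read from the data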
Smad3 inh: Smad3/FoxH1 peptide binding inhibitors, primary screen, biochemical, TR-FRET. 88,000 tested, 0.29% active. inhibition, % at 25 µM. Mothers against decapentaplegic homolog 3 (Homo sapiens), P84022. TR-FRET Smad3/Dy647-FoxH1 peptide binding, europium anti-His;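 active means compounds that reduce the energy-transfer binding signal between the protein and its labelled peptide by more than half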
Numbers stand for hits; . = inactive; / = not tested or not shown; [ ] = another dose, or the depositor's remark. Compounds with a hit are over-represented: about 3.3% of the library has one in this group of screens.

SMILES	ERa coact pot	FAK inh	ERa coact inh	ERb SRC1 inh	Smad3 inh
CC(C)CC(=O)Nc1ccc(C(=O)COc2ccc(-c3nnco3)cc2)cc1	.	.	69.6	.	.
CN1CCCC1CCNC1C2CC3CC(C2)CC1C3 (stereo not given)	/	.	/	/	/
COc1ccccc1-c1cc(C(=O)NC(C)c2ccccc2)no1 (stereo not given)	276.4[fluorescence artefact?]	.	.	.	.
O=C(Nc1ccc(C2CCCCC2)cc1)C1CCCN(c2ncccn2)C1 (stereo not given)	223[fluorescence artefact?]	/	.	.	.
Cc1noc(C)c1COc1ccc(C(=O)OCC(=O)NC2CCCCC2C)cc1 (stereo not given)	.	.	.	.	.
CCOC(=O)N1CCC(n2c(=S)[nH]c3cc(OCC)c(OCC)cc3c2=O)CC1	.	/	.	52[fluorescence artefact?]	.
O=C(c1cc2sccc2n1Cc1ccccc1)N1CCc2ccccc21	509	.	.	.	.
O=c1cc(CSc2nc3cc(Cl)ccc3o2)nc2sccn12	.	.	.	.	.
CN(C)c1ccc(/C=C2/C(=O)N(c3ccc([N+](=O)[O-])cc3)N=C2N2CCOCC2)cc1	/	.	/	/	/
O=C(O)C(F)(F)C(F)(F)C(F)(F)C(F)(F)C(=O)O	/	/	/	/	.
CC(=O)Nc1ccc(NC(=O)C2CCCN(c3ncccn3)C2)cc1 (stereo not given)	.	.	.	.	.
COc1cc(NC(=O)c2cccs2)c(C(=O)OCC(=O)NCc2ccccc2)cc1OC	269.5	.	.	.	.
Cc1ccc(S(=O)(=O)N2CCN(c3nc4ccccc4nc3-n3nc(C)cc3C)CC2)cc1	.	.	.	.	.
O=C(Nc1ccc2c(c1)OCO2)c1nn(-c2ccccc2)c(=O)c2ccccc12	.	.	.	.	.
O=C(COC(=O)c1cc(-c2cccs2)nc2ccccc12)NCc1ccco1	.	.	65[fluorescence artefact?]	.	.
CO[C@@H]1/C=C\O[C@]2(C)Oc3c(C)c(O)c4c(O)c(cc(O)c4c3C2=O)NC(=O)C(C)=C/C=C\[C@H](C)[C@@H](O)[C@H](C)[C@H](O)[C@H](C)[C@H](OC(C)=O)[C@@H]1C	/	/	/	/	.
CC(C)C(=O)c1cn(CC(=O)NCC2CCCO2)c2ccccc12 (stereo not given)	.	.	.	.	.
Cc1cc(C)cc(NC(=O)C2CCCN(c3nc(C)cc(C)n3)C2)c1 (stereo not given)	.	/	.	75[fluorescence artefact?]	.
CCOC(=O)c1[nH]c(COC(=O)CCOc2ccccc2OC)c(C(=O)OCC)c1C	/	.	/	/	/
c1cncc(Oc2cccc(Oc3cccnc3)c2)c1	.	.	.	97.8[fluorescence artefact?]	.
CC(C)c1ccc2c(c1)CC[C@@H]1[C@](C)(CN)CCC[C@@]21C	/	/	/	/	.
C=CCn1c(SCC(=O)Nc2sccc2C(N)=O)nc2ccc(Cl)cc2c1=O	.	.	64[fluorescence artefact?]	.	.
CC(=O)NC(c1ccco1)c1ccc2cccnc2c1O (stereo not given)	.	.	.	59[fluorescence artefact?]	.
O=C(Nc1ccccc1)O/N=C(\c1ccccc1)c1ccccn1	/	.	/	/	/
Cc1cc(NC(=O)CN2CC3CC(C2)c2cccc(=O)n2C3)nc2c1c(=O)oc1ccccc12 (stereo not given)	.	/	61[fluorescence artefact?]	58	.
SMILES	ERa coact pot	FAK inh	ERa coact inh	ERb SRC1 inh	Smad3 inh
NS(=O)(=O)c1ccc(N=Nc2cc3ccccc3c(C(=O)O)c2O)cc1	/	/	/	/	.
Cc1cc(NC(=O)c2oc3ccccc3c2C)ccc1-n1cnnn1	.	.	65.2[fluorescence artefact?]	50.4[fluorescence artefact?]	.
O=C(Cc1ccc(Cl)cc1)Nc1ccc(-c2nnc(-c3ccco3)o2)cc1	.	.	68[fluorescence artefact?]	.	.
CC(=O)Nc1ccc(Oc2ccc3nc(C)[nH]c3c2)cc1	.	.	.	.	.
Cc1cc(NC(=O)Cn2c(C)nc3ccccc3c2=O)ccc1Br	265.4	.	.	.	.
O=C(C[C@@H]1C=Cc2ccccc2N1C(=O)c1ccccc1)c1ccccc1	/	/	/	/	.
Cc1c(C(=O)O)nc(/C=C/C(=O)O)[nH]c1=O	/	/	/	/	.
Cc1ccc(NC(=O)Cn2nnc(C(=O)Nc3ccc(C)c(C)c3)c2N)cc1	.	.	70[fluorescence artefact?]	.	.
CC(C)Oc1ccc(CSc2nnc3n(C)c(=O)c4c5c(sc4n23)CCCC5)cc1	.	.	.	.	.
CC(=O)c1cccc(S(=O)(=O)N2CCN(c3nc4cc(C)cc(C)c4cc3C#N)CC2)c1	.	.	.	58[fluorescence artefact?]	.
Cc1cc(NC(=O)CCC(=O)N(c2ccccc2)C2(C(=O)NC3CCCCC3)CCCC2)no1	.	.	.	.	.
COc1ccc(-c2nnc3sc(COc4ccccc4)nn23)cc1	.	/	.	.	.
Cc1ccc(-n2nnnc2SCC(=O)Nc2ccc3c(c2)COC3=O)cc1C	.	.	73	.	.
Cc1cnn(-c2ccc3nnc(-c4ccc(Cl)cc4)n3n2)c1	329[fluorescence artefact?]	.	.	.	.
CC(C)C[C@@H](N)C(=O)Nc1ccc2ccccc2c1	/	/	/	/	.
CCS(=O)(=O)N1CCC(C(=O)NCCCN2CCCCCC2)CC1	919.9[fluorescence artefact?]	.	.	.	.
COc1cc(OC)cc(-c2nc3ccccc3c(=O)o2)c1	.	.	.	.	.
Cc1ccc2nc(N/N=C/c3cccc(C)n3)cc(C)c2c1	/	/	/	/	.
CCOC(=O)c1cnc2cc(-c3ccc(C)cc3)nn2c1-c1ccccc1	247.0[fluorescence artefact?]	.	.	.	.
COc1ccc(-c2nc3ccccc3o2)cc1NC(=O)c1ccc(Br)o1	257[fluorescence artefact?]	.	.	.	.
N=C(N)N1CCc2ccccc2C1	.	/	.	.	.
CCOC(=O)CC(=O)CSc1nc(N)c(C#N)c(-c2ccc(Cl)cc2)c1C#N	219.7[fluorescence artefact?]	.	.	.	.
CS(=O)(=O)Nc1ccc(C(=O)N2CCN(c3ccccc3)CC2)cc1	.	.	.	.	.
CCOC(=O)CCC(NC(=O)c1ccc(NCN2C(=O)c3ccccc3C2=O)cc1)C(=O)OCC (stereo not given)	.	.	.	.	.
CC1CCN(CC[S-])CC1.O.O.[Cl][Pt]	/	/	/	/	.
SMILES	ERa coact pot	FAK inh	ERa coact inh	ERb SRC1 inh	Smad3 inh
Cc1ccc2[nH]c(=O)c(C(c3nnnn3C(C)(C)C)N(Cc3ccco3)CC3CCCO3)cc2c1 (stereo not given)	.	.	.	.	.
CN1CCc2c(sc3c2c(=O)n(-c2ccccc2)c2nnc(SCc4ccc(Cl)cc4)n32)C1	314	.	.	.	.
CN(C)S(=O)(=O)N1CCN(CC(O)COc2ccc3cc(Br)ccc3c2)CC1 (stereo not given)	.	.	.	.	.
Nc1c(C(=O)c2ccc(Br)s2)oc2ccccc12	.	.	.	.	.
COc1ccc(CC[N@+]2(C)COc3cc4oc(=O)cc(C)c4cc3C2)cc1OC	/	/	/	/	.
COc1cc(C(=O)Nc2cc(-c3nc4cc(C)ccc4o3)ccc2C)cc(OC)c1OC	.	.	74[fluorescence artefact?]	60[fluorescence artefact?]	.
Cc1cc(O)c(-c2cc(O)c(C)cc2O)cc1O	/	/	/	/	83.1
CSc1nc2ccccc2n1Cc1cccc(F)c1	.	.	.	75[fluorescence artefact?]	.
Cc1ccc(-c2cc3nc(-c4ccccc4)cc(N4CCC5(CC4)OCCO5)n3n2)cc1	283.7[fluorescence artefact?]	.	.	.	.
CCOC(=O)c1sc(NC(=O)CCn2nnc3ccccc32)c(C(=O)OCC)c1C	.	/	.	.	.
N#CC(C(=O)Nc1ccc(Cl)cc1)=C1Nc2ccccc2N1	.	.	53.7	.	.
CCOc1ccc(-c2nnn(CC(=O)Nc3ccccc3OC)n2)cc1OCC	.	.	.	.	.
